In PubChem BioAssay AID2530 (National Center for Advancing Translational Sciences (NCATS), 2010):
Inconclusive results are not listed. Where a call stands in place of a potency, no number is given. The source made the active and inactive calls. Calls come from the whole dose curve; as a rule, active = well fitted inhibition curve with a large enough effect; inconclusive = small, poorly fitted or top-dose-only effect; inactive = flat fitted curve, though single readings scatter.

Target: Luciferin 4-monooxygenase (Photuris pensylvanica) (UniProt Q27757)
Test: Secondary Assay for Luciferase (Kinase-Glo TM) Inhibition Counterscreen
Summary of the method: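 Inhibition was fitted with the Hill equation after normalizing luminescence to DMSO (basal) and 40 uM SIB 1757 (full inhibition). Kinase-Glo luciferase ran for 8 min at room temperature in imidazole buffer pH 7.2 with KCl, MgCl2 and 10 uM ATP.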
Potency is the fitted concentration of half-maximal effect.

| Structure (SMILES) | Potency |
| --- | --- |
| CN=c1scc(-c2ccco2)n1/N=C/c1ccc(O)c(O)c1 | inactive |
| Cc1ccc(N2C(=O)c3ccccc3C2O)nc1 (centres undefined) | 6.51 µM (active) |
| O=S(=O)(Nc1ccc(O)c(NS(=O)(=O)c2ccccc2)c1)c1ccccc1 | inactive |
| COc1ccc(-c2nc(-c3ccccn3)no2)cc1 | 2.91 µM (active) |
| COc1ccc(OC2=NS(=O)(=O)c3ccccc32)cc1 | inactive |
| Cc1ccc(NS(=O)(=O)c2cc3c(cc2Cl)NC(=O)CO3)cc1C | inactive |
| O=S1(=O)N=C(Oc2ccccc2)c2ccccc21 | inactive |
| Cc1ccc(NS(=O)(=O)c2cc3c(cc2C)NC(=O)CO3)cc1C | inactive |
| Cc1ccc(-c2nc3cnccn3c2Nc2ccc(C(C)C)cc2)o1 | inactive |
| Cc1ccc(NS(=O)(=O)c2cc3c(cc2/C=C/c2ccccc2)NC(=O)CO3)cc1C | inactive |
| O=C1CCc2cc(S(=O)(=O)Nc3cccnc3)ccc2N1 | inactive |
| O=S(=O)(c1ccc2c(c1)OCCO2)N1CCN(S(=O)(=O)c2c(F)cccc2F)CC1 | inactive |
| CN(C)c1ccc(N=Nc2nc3ccccc3n2C)cc1 | 9.19 µM (active) |
| O=C1CCc2cc(S(=O)(=O)Nc3cccc(Cl)c3)ccc2N1 | inactive |
| Cc1ccc(NS(=O)(=O)c2cccc(C(=O)O)c2)cc1C | inactive |
| Cc1ccc(NS(=O)(=O)c2cc3c(cc2N(C)C)NC(=O)CC3)cc1C | inactive |
| c1ccc(-c2nc(-c3ccccn3)no2)cc1 | 3.66 µM (active) |
| Cc1ccc(NS(=O)(=O)c2ccc3c(c2)CCC(C)(C)O3)cc1C | inactive |
| Cc1ccc(NS(=O)(=O)c2cccc(Cl)c2)cc1C | inactive |
| Cc1ccc(NS(=O)(=O)c2ccc(-c3ccccc3)cc2)cc1C | inactive |

| Structure (SMILES) | Potency |
| --- | --- |
| O=C1c2ccccc2C(=O)N1c1cccc2cnccc12 | inactive |
| O=C1c2ccccc2C(=O)N1c1cccc2ncccc12 | inactive |
| Cc1ccc(-c2cc3c(nn2)-c2ccccc2C3=O)cc1 | 5.8 µM (active) |
| Cc1ccc(OC2=NS(=O)(=O)c3ccccc32)cc1 | inactive |
| COc1ccc2[nH]c3c4c(ccc3c2c1)C(=O)C=CC4=O | inactive |
| Cc1ccc2c(c1)c1ccc3c(c1n2C)C(=O)C=CC3=O | inactive |
| O=C1CCc2cc(S(=O)(=O)Nc3ccncc3)ccc2N1 | inactive |
| O=C(NC(=O)c1ccccc1)Nc1ccccn1 | 5.8 µM (active) |
| Cc1ccc(N2C(=O)c3ccccc3C2=O)c(C)c1 | inactive |
| CC(=O)N1CCc2cc(S(=O)(=O)Nc3ccc(C)c(C)c3)ccc21 | inactive |
| Cn1c2cc(S(C)=O)sc2c2cnn(Cc3cccc(N)c3)c(=O)c21 (centres undefined) | inactive |
| O=C1CCc2cc(S(=O)(=O)Nc3ccccc3-c3ccccc3)ccc2N1 | inactive |
| O=C1c2ccccc2C(=O)N1c1cccc2ccncc12 | inactive |
| COc1ccc(-c2cc3nc(C)n(N)c(=O)c3s2)cc1 | 2.31 µM (active) |
| O=C1C=CC(=O)N1c1cccc(-c2ccccc2)c1 | inactive |
| COc1cccc(N2C(=O)c3ccccc3C2=O)c1 | inactive |
| CCCCN1C(=O)c2ccccc2C1=O | inactive |
| O=C1c2ccccc2C(=O)N1Cc1cccnc1 | inactive |
| O=C(/C=C/c1ccc2c(c1)OCO2)c1ccccn1 | 5.8 µM (active) |
